PubChem BioAssay AID1345083 (National Center for Advancing Translational Sciences (NCATS), 2018)
About 6,200 (6.6%) of roughly 94,000 compounds were called active. Where a call stands in place of a potency, no number is given. Inconclusive results (about 31%) are left out. The call rests on the fitted dose curve; in most records, active means well fitted inhibition curve with a large enough effect; inconclusive means small, poorly fitted or top-dose-only effect; inactive means flat fitted curve, though single readings scatter. Many of the other results were omitted from the sample, so actives are more common in it than they were.

experiment: Cytotoxic Profiling in HEK 293 Cell Line of Diverse Libraries Using Quantitative High-Throughput Screening; settings: HEK 293 viability, ATP luminescence (CellTiter-Glo), 48-72 h; series mostly up to 115 µM; further: nearly all actives have a fitted effect of over 60% in size
Method in brief: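 qHTS cytotoxicity; HEK 293, 250 cells/well; compound pinned; 48 or 72 hr, 37 degree Celsius, 5% CO2, 95% humidity; CellTiter-Glo, 10 min RT; luminescence (ATP).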
Potency means the concentration at half of the fitted maximal effect.

Compound | Potency
COC(=O)c1n[nH]c2c1CN(C(=O)[C@H]1CCC[C@@H](O)C1)CC2 | inactive
Cc1ncc(C(=O)N2CCCC(c3cc(N4CCOCC4)nc(C)n3)C2)cn1 (centres undefined) | inactive
O=C(N[C@H]1CCN2C(=O)c3ccccc3NC(=O)[C@H]12)c1cccs1 | inactive
CCNC(=O)N1CCC(n2c(C)cnc2C2CC2)CC1 | inactive
O=C(NCCc1ccccc1)NC1CCc2nn(CC3CC3)c(=O)n2CC1 (centres undefined) | inactive
O=C(c1ccccc1)N1CCC2(CC(c3cccnc3)=NO2)C1 (centres undefined) | inactive
Brc1cccc(-c2noc(-c3nc(-c4ccncc4)no3)n2)c1 | inactive
O=C(c1ccccc1F)N1CCC(c2nn(-c3ccc(F)cc3)c(=O)[nH]2)CC1 | inactive
CC(C)CC(=O)N1CCN(c2nnc3ccccn23)CC1 | inactive
CS(=O)(=O)c1ccc(N2CCN(C(=O)[C@H]3CC[C@@H](N)C3)CC2)c(F)c1 | inactive
COCCOCC(=O)N1CCC2(CC1)c1[nH]c3ccc(OC)cc3c1CCN2C | inactive
O=C(c1ccccc1F)N1CCC2(CC1)C(=O)Nc1ccccc12 | inactive
O=C(NC1CCN(C(=O)N2CC3CC(C2)[C@H]2CCCC(=O)N2C3)CC1)c1ccsc1 (some centres undefined) | inactive
CC(=O)NCCC(=O)N1Cc2ccccc2CC2(CCCCN2CC2CCNC2)C1 (centres undefined) | inactive
COCCOCC(=O)N1CCC2(CC1)NCCc1c2[nH]c2ccccc12 | inactive
COC(=O)[C@@H]1Cc2ncn(Cc3ccc(Cl)cc3)c2CN1S(=O)(=O)c1ccc(C(C)=O)cc1 | inactive
CCOCC(=O)N[C@@H]1c2ccccc2C2(CCNCC2)[C@H]1OC | inactive
CC(C)CCN1CCc2c(n(Cc3cccnc3)n(-c3ccccc3)c2=O)C1 | inactive
CCOc1ncccc1CNC(=O)c1cc(S(N)(=O)=O)ccc1F | 79.4 µM (active)
Cc1cccc(NC(=O)N2CC(Oc3ccc(-c4nc(C)no4)cc3)C2)c1 | inactive
COc1cccc(CC(=O)N2CCC(N3C(=O)CCC3C(=O)NCc3ccccc3)CC2)c1 (centres undefined) | inactive
Cc1cc(C(=O)N2CCCC(Cc3noc(-c4cccnc4)n3)C2)nn1C (centres undefined) | inactive
Cc1nn(-c2ccccc2)c2c1C(C(C)C)N(C1CN(C(=O)c3ccccc3Cl)C1)C2=O (centres undefined) | inactive
COc1ccc(-c2nc(C3CC3)nc3c2CCN([S+](=O)([O-])c2ccccc2)CC3)cc1 | inactive
COc1cc2c(cc1OC)C(CNC(=O)c1ccc(Cl)cc1)N(C(=O)Nc1ccccc1)CC2 (centres undefined) | inactive

Compound | Potency
c1ccc2sc(C3CCCN(Cc4cc5n(n4)CCNC5)C3)nc2c1 (centres undefined) | inactive
O=C(O)CCc1cc2n(n1)CCCN(C(=O)CN1CCOC1=O)C2 | inactive
COc1ccc(-c2noc(-c3nnn4c3COC(c3ccc(OC)cc3)C4)n2)cc1 (centres undefined) | inactive
CCOc1ccc(CC(=O)N2C[C@@H](N)C[C@H]2C(=O)NC(C)C)cc1 | inactive
C=CCNC(=O)N1CC[C@@H](CC(=O)O)[C@@H](CC2=NCCc3ccc(C)cc32)C1 | inactive
COc1ccc(CC(=O)N2CCC(Cc3nc(-c4ccccc4)no3)CC2)cc1OC | 35.5 µM (active)
COCc1nncn1C1CCN(C(=O)c2ccccc2OC(F)(F)F)CC1 | inactive
O=C1OCCN1C1CCN(S(=O)(=O)c2ccccc2)CC1 | inactive
CCN1CCCCC12Cc1ccccc1CN(S(C)(=O)=O)C2 (centres undefined) | inactive
CC(=O)N[C@@H]1[C@@H](NC(=O)Cc2cccs2)[C@H]2CCO[C@H]21 | inactive
Cc1cnc(C(=O)N[C@@H]2CCC[C@@H]2C(=O)Nc2ccc3c(c2)OCCO3)cn1 | inactive
Cn1c([C@H]2CCN(C3CCOCC3)C2)nc2ccccc21 | inactive
C[C@@H](NC(=O)C1=C[C@@H](NC(=O)CC2(CC(=O)O)CCCC2)[C@@H](O)[C@H](O)C1)C(N)=O | inactive
COc1ccc(C(=O)NCC23CCC=C2N(C)C(=O)CC3)cc1OC (centres undefined) | inactive
CCn1cnnc1CC1CCN(C(=O)c2cc(-c3ccc(F)cc3)nc3ccccc23)CC1 | inactive
CN1CCC(C(=O)N2CC(F)(F)C[C@H]2c2nc(C3CC3)no2)CC1 | inactive
Cc1cccc(-c2noc([C@@H]3Cc4nc[nH]c4CN3C(=O)Nc3ccccc3)n2)c1 | inactive
Cc1ccc(Cl)cc1NC(=O)CN1C(=O)NC(c2ccc(Cl)cc2)C2=C1COC2=O (centres undefined) | 12.6 µM (active)
COc1ccccc1-c1cccc(CN2CCCC(C(=O)NCC3CC3)C2)c1 (centres undefined) | 39.8 µM (active)
CC(C)(C)c1csc(NC(=O)c2ccc3c(c2)OCCN(C2CCC2)C3)n1 | 50.1 µM (active)
CC(C)OCCCNC(=O)c1cc(-c2ccc(C(F)(F)F)cc2)nc2c1cnn2C | 44.7 µM (active)
COCCn1ncc(N2CCCC(CC(=O)Nc3ccc(C)cc3)C2)cc1=O (centres undefined) | inactive
CC(=O)N1CCN(C(=O)C[C@@H]2c3nc(NC(=O)c4cccs4)sc3C[C@@H]3[C@](C)(CO)[C@H](O)CC[C@]32C)CC1 | inactive
CN(C)C(=O)c1cccnc1OC1CCN(S(=O)(=O)c2ccc(F)c(F)c2)C1 (centres undefined) | inactive
Cn1nc(-c2nncn2CC2CC2)c2c1CCN(C(=O)CC1CCCC1)C2 | inactive

Compound | Potency
Cc1cc(C)n(CC(=O)N2CCC3(CC2)NCCc2c3[nH]c3ccccc23)n1 | inactive
O=C1Nc2ccc(-c3ccsc3)cc2C(=O)N2CC[C@H](NS(=O)(=O)c3cccs3)[C@@H]12 | inactive
COc1ccccc1-c1onc(C)c1C(=O)NCCC(c1ccccc1)c1ccccc1 | 25.1 µM (active)
Cc1ccc(C(=O)N2CCC(C(=O)N3CCC(N4CCOCC4=O)CC3)CC2)cc1 | inactive
COc1cc(OC)c(NC(=O)N2CCCC2c2nncn2C2CCCC2)cc1Cl (centres undefined) | inactive
O=C(Nc1cccc(Cl)c1)[C@@H]1C[C@H](c2ccc(F)cc2)N([S+](=O)([O-])C2CC2)C1 | 79.4 µM (active)
COCCN1C(=O)Cc2ccccc2C1C(=O)NCC1CCCCC1 (centres undefined) | inactive
COc1ccc(C(=O)N2CCc3nc(C4CC4)nc(-c4ccc(Cl)cc4)c3C2)cc1 | inactive
O=C(NCC1CCOCC1)Nc1cccc(Cl)c1 | inactive
Cc1nc(-c2ccccc2OC2CN(S(=O)(=O)c3cn(C)cn3)C2)no1 | inactive
O=C(NC1CCCN(CCn2nc3n(c2=O)CCCC3)C1)c1ccc(F)cc1 (centres undefined) | inactive
Cc1ccccc1C(=O)N1CCN(c2nccc(Nc3ccccc3Cl)n2)CC1 | 35.5 µM (active)
COc1ccccc1Nc1ncc2c(n1)CN(C(=O)COc1ccccc1)CCN2 | inactive
O=C(c1ccc(Cl)cc1)N1CCN(CCn2nc3n(c2=O)CCCC3)CC1 | inactive
c1ccc2c(CN3CCC[C@H]3c3nc(-c4ccnc(N5CCOCC5)c4)no3)c[nH]c2c1 | 89.1 µM (active)
CC(C)n1c(C2CCN(C(=O)Cc3cccc(F)c3)CC2)nn(C)c1=O | inactive
O=C(NC1CCCCC1)[C@@H]1C[C@@H](O)CN1C1CCN(C(=O)c2ccncc2)CC1 | inactive
Cn1nnc(-c2ccc(C(=O)N[C@H]3C[C@@H]4OCC[C@H]34)cc2)n1 | inactive
Cn1nnc(-c2ccc(C(=O)N3CCC4(CCCO4)CC3)cc2)n1 | inactive
CC(=O)Nc1ccc(-c2c(-c3ccc4c(c3)OCO4)nn(-c3cc(C)ccc3C)c2OC(C)=O)cc1 | 39.8 µM (active)
COc1ccc2[nH]cc(CCNC(=O)C3CCCN(Cc4ccncc4)CCC(=O)NCC3)c2c1 (centres undefined) | inactive
Cc1c(C(=O)N2CCn3nc(CO)cc3C2)cnc2cc(=O)[nH]n12 | inactive
O=C(NCC1CCCO1)c1csc(N2CCN(c3ccccc3F)CC2)n1 (centres undefined) | 89.1 µM (active)
Cc1ccc(C(=O)N2C[C@H]3CN(C4CCOCC4)C[C@@]3(C(=O)O)C2)cc1 | inactive
COCCn1c(C)cnc1CC1CCN(C(=O)c2ccc(OC)cc2OC)CC1 | inactive

Compound | Potency
Cn1ncc2c(C(=O)NCc3ccc(C(F)(F)F)cc3)cc(C3C=C(C(F)(F)F)C=CC3)nc21 (centres undefined) | inactive
C#CCNC(=O)C1CN(c2ccc(OC)cc2)C(=O)N1 (centres undefined) | inactive
O=S(=O)(c1ccccc1)N1CCC(F)(c2nc(Cc3ccccc3)no2)CC1 | 44.7 µM (active)
CCOc1ccc(NC(=O)c2ccc3c(c2)N(C)C2CCCN2C3=O)cc1 (centres undefined) | inactive
O=C(O)CCC(=O)N1CCOC2(CCN(C(=O)c3ccccc3)CC2)C1 | inactive
O=C(C1CCCO1)N1CCC2(CC1)NCCc1c2[nH]c2ccccc12 (centres undefined) | inactive
Cc1ccc(NC(=O)[C@@H]2CNC[C@H](C(=O)NCc3ccccn3)C2)cn1 | inactive
CC(C)CCN(C1CCOCC1)C1CCN(Cc2cccnc2)CC1 | inactive
CC(C)Oc1ccc(CN2CCCC(COc3ccccc3C(=O)N3CCCC3)C2)cc1 (centres undefined) | 39.8 µM (active)
O=C(NCc1cccnc1)C1CCCN(c2cnn(Cc3ccccc3)c(=O)c2)C1 (centres undefined) | inactive
NCc1ccc(-c2cncnc2)cc1 | inactive
O=C(NCc1ccc(Cl)nc1)c1cn2c(n1)CN(C(=O)c1cccnc1)CC2 | inactive
O=C(NC[C@H]1O[C@@H](CO)[C@@H](O)[C@H]1N1CCOCC1)Nc1ccc(OC(F)(F)F)cc1 | inactive
Cc1ccc(CNC(=O)N2CCC3(CC2)CC(N(C2CC2)S(C)(=O)=O)CCO3)cc1 (centres undefined) | inactive
CN(Cc1ccccc1)C(=O)C[C@@H]1O[C@H](CNS(=O)(=O)c2ccc(Cl)cc2)[C@@H](O)[C@H]1O | inactive
CCNC(=O)N1CCC(n2c(C)cnc2C2CCC2)CC1 | inactive
COCCOc1cc(=O)n2c(c1C(=O)NCc1ccccc1)CCOCC2 | inactive
COCC(=O)N1CCN(C(=O)c2cccc(-c3ccc(OC)nn3)c2)CC1 | inactive
COc1cccc(-c2ccc(CN3CCCC3C(=O)NCc3ccccc3Cl)cc2)c1 (centres undefined) | 31.6 µM (active)
O=C(Nc1ccc(F)cc1)C1CCCN(Cc2cccc(-c3ccc(F)cc3F)c2)C1 (centres undefined) | 35.5 µM (active)
Cc1oc(-c2cccc(Cl)c2)nc1CN1CCCC(C(N)=O)C1 (centres undefined) | inactive
COc1ccc(-n2nc(C)c([C@H]3C=C[C@@H](OC(=O)Nc4cccc(F)c4)C3)c2C)cc1 | 20 µM (active)
O=[N+]([O-])c1cccc(-c2noc([C@@H]3C[C@@H](O)CN3Cc3cccnc3)n2)c1 | inactive
CS(=O)(=O)N1CCCN(C(=O)Cc2cccc(F)c2)CCNC(=O)CC1c1ccccc1 (centres undefined) | inactive
